# From PubChem BioAssay
# Activity calls are given as the source filed them. Unless noted, no rule for the calls is given here.
# Key:
# [1] = compounds binding Alexa647 anti-His antibody – biochemical, small-molecule microarray, 635 nm fluorescence, artefact control for SMM control protein annotation, primary screen (AID 1128); details: higher = more signal;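 also: score merges feature fluorescence with signal-to-noise for each printed compound spot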
# [2] = system: Human papillomavirus type 1a E7 protein (residues 1-88); experiment: HPV1a E7 small-molecule binders, primary screen, biochemical, small-molecule microarray, residues 1-88, 635 nm (AID 1129); details: small-molecule microarray binding, fluorescence 635 nm; higher = more signal
# [3] = biological target: Focal adhesion kinase 1 (Homo sapiens) (UniProt Q05397); experiment: PTK2 protein binding on printed compound slides – biochemical, small-molecule microarray, 635/667 nm fluorescence, BSA, DTT, primary screen (AID 1130); details: 635 nm fluorescence, higher = more signal;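 also: composite of spot emission at 667 nm and signal to noise over triplicate slides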
# Focal adhesion kinase 1 (Homo sapiens), sequence (Q05397 whole entry, looked up): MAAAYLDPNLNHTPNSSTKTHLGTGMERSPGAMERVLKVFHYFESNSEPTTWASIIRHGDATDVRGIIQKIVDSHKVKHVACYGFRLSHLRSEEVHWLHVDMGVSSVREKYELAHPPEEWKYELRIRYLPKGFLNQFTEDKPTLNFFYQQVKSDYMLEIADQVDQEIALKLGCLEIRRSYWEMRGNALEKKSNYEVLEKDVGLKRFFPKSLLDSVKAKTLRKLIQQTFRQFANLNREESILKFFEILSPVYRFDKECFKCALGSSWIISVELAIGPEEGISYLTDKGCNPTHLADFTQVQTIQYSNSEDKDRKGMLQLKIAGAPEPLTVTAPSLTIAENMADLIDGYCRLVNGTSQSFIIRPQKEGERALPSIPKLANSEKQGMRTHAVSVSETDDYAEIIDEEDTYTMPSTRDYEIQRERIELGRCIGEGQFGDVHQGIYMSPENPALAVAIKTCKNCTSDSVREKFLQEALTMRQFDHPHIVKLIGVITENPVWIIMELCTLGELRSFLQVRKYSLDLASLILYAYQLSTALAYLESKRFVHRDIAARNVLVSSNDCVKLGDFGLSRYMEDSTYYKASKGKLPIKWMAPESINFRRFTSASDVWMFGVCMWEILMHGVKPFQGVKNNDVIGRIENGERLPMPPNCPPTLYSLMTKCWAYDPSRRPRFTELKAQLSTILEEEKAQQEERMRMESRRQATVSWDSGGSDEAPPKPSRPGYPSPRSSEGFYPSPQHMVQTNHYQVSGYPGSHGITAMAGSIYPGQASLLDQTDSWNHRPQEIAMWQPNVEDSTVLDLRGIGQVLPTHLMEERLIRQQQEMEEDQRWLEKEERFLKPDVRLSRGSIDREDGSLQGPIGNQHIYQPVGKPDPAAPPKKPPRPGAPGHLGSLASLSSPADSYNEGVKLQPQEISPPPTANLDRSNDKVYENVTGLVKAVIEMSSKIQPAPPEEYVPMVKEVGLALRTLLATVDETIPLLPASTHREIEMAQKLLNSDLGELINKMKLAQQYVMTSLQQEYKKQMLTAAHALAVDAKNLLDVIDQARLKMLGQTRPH
# [4] = system: Fibrinogen (Alexa647-labelled); experiment: Alexa647-fibrinogen binding to printed small molecules – biochemical, small-molecule microarray, 635/667 nm fluorescence, artefact control for SMM control-protein annotation, profiling panel (AID 1131); details: fibrinogen-A647 binding fluorescence, higher = more signal;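 also: z-score merges 667 nm fluorescence with per-spot signal-to-noise over triplicate slides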
# [5] = biological target: Follistatin (Homo sapiens) (UniProt P19883); experiment: FST protein binding to printed compounds – biochemical, small-molecule microarray, 635/667 nm fluorescence, primary screen (AID 1132); details: 635 nm fluorescence, higher = more signal
# Follistatin (Homo sapiens), sequence (P19883 whole entry, looked up): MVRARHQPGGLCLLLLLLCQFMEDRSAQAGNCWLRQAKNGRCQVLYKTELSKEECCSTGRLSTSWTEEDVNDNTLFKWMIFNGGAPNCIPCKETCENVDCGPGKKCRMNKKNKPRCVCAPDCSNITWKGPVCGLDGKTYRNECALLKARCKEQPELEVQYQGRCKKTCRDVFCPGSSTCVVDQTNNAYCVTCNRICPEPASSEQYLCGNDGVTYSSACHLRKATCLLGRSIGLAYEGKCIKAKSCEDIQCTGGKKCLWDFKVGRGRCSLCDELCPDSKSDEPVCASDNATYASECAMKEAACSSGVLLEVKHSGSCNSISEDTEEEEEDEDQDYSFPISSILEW
# [6] = biological target: Fibroblast growth factor 2 (Homo sapiens) (UniProt P09038); experiment: basic fibroblast growth factor binding to printed compounds – biochemical, small-molecule microarray, 635/667 nm fluorescence, primary screen (AID 1133); details: FGF2, fluorescence 635/667, higher = more signal
# Fibroblast growth factor 2 (Homo sapiens), sequence (P09038 whole entry, looked up): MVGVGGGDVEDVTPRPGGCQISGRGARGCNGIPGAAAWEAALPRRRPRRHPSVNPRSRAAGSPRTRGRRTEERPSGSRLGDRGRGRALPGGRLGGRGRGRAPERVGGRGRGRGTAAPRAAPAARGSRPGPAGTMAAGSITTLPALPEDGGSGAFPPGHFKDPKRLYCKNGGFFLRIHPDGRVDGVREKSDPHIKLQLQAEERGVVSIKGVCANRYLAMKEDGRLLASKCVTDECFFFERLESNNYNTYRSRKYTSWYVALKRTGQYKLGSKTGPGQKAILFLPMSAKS
# [7] = JC-1 mitochondrial potential readout, lung cancer cells – cell-based, A549, JC-1 fluorescence, basal, 24 h, 100 nL, profiling panel (AID 1138); details: higher = more signal;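 also: A549 lung adenocarcinoma cells under basal conditions with no added stimulus; test concentration not given here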
# Lefty1 = Lefty1 protein binding to printed compounds – biochemical, small-molecule microarray, 635/667 nm fluorescence, primary screen (AID 1139); details: fluorescence 635/667, higher = more signal
# [8] = system: wheat germ agglutinin (Triticum aestivum), Alexa647-labelled; experiment: Alexa647-WGA lectin binding to printed small molecules – biochemical, small-molecule microarray, 635/667 nm fluorescence, artefact control for SMM control-protein annotation, profiling panel (AID 1140); details: WGA-A647 binding, 635 nm fluorescence, higher = more signal;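 also: score merges 667 nm feature emission with signal to noise over triplicate slides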
# [9] = biological target: Luciferin 4-monooxygenase (Photinus pyralis) (UniProt P08659); experiment: inhibition of purified Photinus pyralis luciferase – biochemical, luminescence, purified enzyme, 2006 set, primary screen (AID 1141); details: purified firefly luciferase, SteadyGlo luminescence, 30 min; higher = more signal, called active from +8 up or from −8 down;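 also: cell-free assay with purified firefly luciferase at 100 ng per well in PBS; test concentration not given here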
# Luciferin 4-monooxygenase (Photinus pyralis), sequence (P08659 whole entry, looked up): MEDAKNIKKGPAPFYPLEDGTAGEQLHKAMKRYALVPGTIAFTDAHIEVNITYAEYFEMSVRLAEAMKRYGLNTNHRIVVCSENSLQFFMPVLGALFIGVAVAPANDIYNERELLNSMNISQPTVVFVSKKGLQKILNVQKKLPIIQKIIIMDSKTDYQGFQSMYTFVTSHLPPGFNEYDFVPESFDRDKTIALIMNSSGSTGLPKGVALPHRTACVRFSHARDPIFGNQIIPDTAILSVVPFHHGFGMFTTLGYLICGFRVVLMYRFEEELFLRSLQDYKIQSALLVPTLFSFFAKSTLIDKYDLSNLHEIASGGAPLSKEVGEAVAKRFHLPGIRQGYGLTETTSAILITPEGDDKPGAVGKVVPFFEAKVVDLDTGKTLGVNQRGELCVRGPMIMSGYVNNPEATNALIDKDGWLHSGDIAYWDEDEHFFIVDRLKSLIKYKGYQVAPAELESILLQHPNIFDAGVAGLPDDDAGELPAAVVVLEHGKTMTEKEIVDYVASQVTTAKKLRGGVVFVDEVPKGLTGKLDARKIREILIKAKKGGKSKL
# [10] = system: Wnt5a (protein binding on small-molecule microarray); experiment: small molecules binding Wnt5a protein – biophysical, small-molecule microarray, 635/667 nm fluorescence, primary screen (AID 1142); details: 635 nm fluorescence, higher = more signal;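 also: fluorescence read at 667 nm with signal to noise per printed feature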
# [11] = ATP-based viability of Huh7 replicon cells – cell-based, CellTiter-Glo luminescence, basal, 48 h, cytotoxicity control for HCV replication inhibitor project, primary screen (AID 1143); details: higher = more signal, called active from +8 up or from −8 down;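 also: Huh7 hepatoma cells carrying a hepatitis C replication reporter with no stimulus; test concentration not given here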
# [12] = Pseudomonas biofilm growth suppression – PAO1 strain, BacTiter-Glo luminescence, LB-PBS, primary screen (AID 1144); details: P. aeruginosa PAO1 biofilm, 12 h, higher = more signal
# [13] = basal CRE-LacZ reporter activity in PC12 – cell-based, unstimulated, primary screen (AID 1145); details: no forskolin, luminescence, 4.5 h, higher = more signal, called active from +8 up or from −8 down
# [14] = forskolin-driven CRE-LacZ activity in PC12 – cell-based, CRE-LacZ reporter, forskolin-stimulated, primary screen (AID 1146); details: luminescence, 4.5 h, higher = more signal, called active from +8 up or from −8 down;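 also: PC12 cells with 6xCRE LacZ reporter stimulated by forskolin 10 µM; beta-galactosidase reporter signal reflecting CREB driven transcription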
# [15] = biological target: Streptavidin (Streptomyces avidinii) (UniProt P22629); experiment: compounds binding control protein streptavidin – biophysical, small-molecule microarray, 635/667 nm fluorescence, artefact control for SMM compound annotation, primary screen (AID 1147); details: higher = more signal;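 also: signal reflects streptavidin binding to arrayed compounds as a control protein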
# Streptavidin (Streptomyces avidinii), sequence (P22629 whole entry, looked up): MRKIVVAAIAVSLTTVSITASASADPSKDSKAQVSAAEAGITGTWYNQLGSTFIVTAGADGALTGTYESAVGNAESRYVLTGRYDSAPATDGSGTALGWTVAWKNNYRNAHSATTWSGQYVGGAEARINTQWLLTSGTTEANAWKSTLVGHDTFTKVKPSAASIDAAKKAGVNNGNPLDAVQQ
# [16] = probe aInhba binding on compound microarray – biochemical, small-molecule microarray, 635/667 nm fluorescence, primary screen (AID 1148); details: higher = more signal;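 also: score merges 667nm spot fluorescence with signal-to-noise for antibody binding to printed compounds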
# Torsin-1A (Homo sapiens) [17] = biological target: Torsin-1A (Homo sapiens) (UniProt O14656); experiment: TOR1A wild-type binding on microarray – cell lysate, small-molecule microarray, lysate, 635/667 nm, primary screen (AID 1149); details: COS7 hTOR1A-WT lysate, 635 nm fluorescence, higher = more signal
# Torsin-1A (Homo sapiens), sequence (O14656 whole entry, looked up): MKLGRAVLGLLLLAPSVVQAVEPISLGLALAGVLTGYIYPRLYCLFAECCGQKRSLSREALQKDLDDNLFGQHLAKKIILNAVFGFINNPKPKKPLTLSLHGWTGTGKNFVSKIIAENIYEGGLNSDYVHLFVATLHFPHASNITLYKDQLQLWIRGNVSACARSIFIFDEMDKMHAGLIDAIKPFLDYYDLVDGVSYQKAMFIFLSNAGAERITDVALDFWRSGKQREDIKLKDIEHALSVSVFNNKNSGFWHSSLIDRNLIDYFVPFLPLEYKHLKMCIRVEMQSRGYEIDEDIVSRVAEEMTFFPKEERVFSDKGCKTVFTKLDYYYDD
# Torsin-1A (Homo sapiens) [18] = biological target: Torsin-1A (Homo sapiens) (UniProt O14656); experiment: torsin A mutant lysate binding on microarrays – cell lysate, small-molecule microarray, COS7 lysate, 635/667 nm fluorescence, primary screen (AID 1150); details: COS7 hTOR1A mutant lysate, 635 nm fluorescence, higher = more signal;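 also: score pools 667 nm emission and signal to noise measuring lysate protein binding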
# [19] = system: Sonic hedgehog protein (Shh); experiment: Sonic hedgehog microarray binding compounds – biochemical, small-molecule microarray, 635/667 nm fluorescence, primary screen (AID 1151); details: 635 nm fluorescence, higher = more signal;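 also: Shh protein binding to compounds spotted on small-molecule microarray slides; score combines spot fluorescence intensity with signal-to-noise across triplicate slides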
Compound,composite z-score [1],composite z-score [2],composite z-score [3],composite z-score [4],composite z-score [5],composite z-score [6],z-score [7],composite z-score (Lefty1),composite z-score [8],z-score [9],composite z-score [10],z-score [11],z-score [12],z-score [13],z-score [14],composite z-score [15],composite z-score [16],composite z-score (Torsin-1A (Homo sapiens) [17]),composite z-score (Torsin-1A (Homo sapiens) [18]),composite z-score [19]
O=C1[C@H]2[C@H]3[C@H](O)[C@H](O)CC(=NOCc4ccccc4)[C@H]3CC[C@H]2C(=O)N1C[C@@H]1CCCO1,0.216,0.586,-0.0074,0.953,0.393,1.12,-0.877,0.249,0.352,0.949 (inactive),0.171,-0.34 (inactive),0.282 (inactive),-0.298 (inactive),-0.471 (inactive),0.295,-0.0963,0.95,0.119,0.135
C[C@@H](c1ccccc1)N1C(=O)[C@H]2[C@H]3[C@H](O)[C@H](O)CC(=NNC(=O)OCc4ccccc4)[C@H]3CC[C@H]2C1=O,0.496,-0.387,-0.048,0.253,-0.351,0.0573,-0.118,-0.211,-0.105,0.502 (inactive),0.15,-0.0242 (inactive),0.158 (inactive),0.423 (inactive),-0.0874 (inactive),0.0456,-0.317,-0.184,-0.289,-0.108
CCOC(=O)NN=C1C[C@@H](O)[C@@H](O)[C@@H]2[C@@H]3C(=O)N(CC)C(=O)[C@@H]3CC[C@@H]12,0.249,0.707,0.25,0.356,0.314,-0.0549,0.0102,0.476,-0.203,0.439 (inactive),-0.0087,0.225 (inactive),-0.0164 (inactive),-0.205 (inactive),0.104 (inactive),-0.124,-0.324,0.0252,-0.0727,0.784
C=CCNC(=O)[C@H]1[C@@H]2C(=O)O[C@@H](c3ccccc3)[C@@H](c3ccccc3)N2[C@@H](c2ccc(O)cc2)[C@]12C(=O)N(C(=O)OCCOC)c1ccc(C#CC3=CCCCC3)cc12,0.692,1.22,0.723,0.892,0.379,0.248,-0.76,0.484,0.583,-0.54 (inactive),0.411,-3.95 (inactive),0.101 (inactive),-0.878 (inactive),-0.633 (inactive),0.841,0.935,0.757,1.14,1.45
O=C1[C@H]2[C@H]3[C@H](O)[C@H](O)CC(=NO[C@@H]4O[C@H](CO)[C@@H](O)[C@H](O)[C@H]4O)[C@H]3CC[C@H]2C(=O)N1Cc1ccccc1,0.0948,0.768,0.0406,-0.187,-0.179,0.389,-0.252,0.358,-0.0816,0.589 (inactive),0.927,-0.871 (inactive),0.641 (inactive),-0.474 (inactive),-0.0615 (inactive),0.001,-0.0736,0.717,0.0309,0.439
C=COC[C@H]1CN2[C@@H](CC[C@@H](C)[C@@H]2c2ccc(Br)cc2)C(=O)O1,1.25,0.394,0.0351,0.673,0.504,0.706,0.587,0.51,0.276,-2.84 (inactive),0.52,-0.443 (inactive),-1.13 (inactive),1.59 (inactive),-0.212 (inactive),-0.0488,0.027,0.594,0.0658,1.2
C=CCC(OC(C)=O)[C@@H]1[C@@H](N(Cc2cc3ccccc3o2)C(=O)Cc2ccc(F)cc2)c2cc(OCCCO)ccc2N1C(=O)Cc1ccc(OC)cc1 (stereo not given in full),-0.419,-1.14,-0.0602,0.0188,0.354,-0.271,0.919,0.158,0.0264,-0.188 (inactive),-0.368,-0.276 (inactive),0.00133 (inactive),1.27 (inactive),0.515 (inactive),0.0444,-0.045,-0.499,-0.522,0.603
O=C1CCCC=C1C(O)CCOCc1ccccc1 (stereo not given),-0.467,-0.406,-0.0626,-1,0.112,0.102,-0.758,0.484,-0.123,-0.0361 (inactive),-0.0912,0.056 (inactive),0.964 (inactive),0.11 (inactive),0.0483 (inactive),0.787,-0.2,0.728,0.0645,0.307
COC(=O)[C@H](C)NC(=O)[C@@H](C)CO,0.548,1.2,0.48,0.941,0.252,0.108,-1.08,0.602,1,0.877 (inactive),0.174,-0.76 (inactive),0.06 (inactive),-0.432 (inactive),0.17 (inactive),0.733,-0.0313,0.927,0.461,0.575
CCOC(=O)[C@H](Cc1ccccc1)NC(=O)CCC1CC(OC(=O)NCc2ccc3c(c2)OCO3)CC2(CCCC(COC(=O)NCc3ccccc3)O2)O1 (stereo not given in full),1,1.12,-0.108,0.347,0.725,0.69,1.64,0.688,0.335,0.66 (inactive),0.0594,-0.256 (inactive),-0.971 (inactive),-0.155 (inactive),0.807 (inactive),1.13,-0.168,0.0156,0.28,0.944
